Source: PubChem BioAssay (NCI)
About 83,000 compounds went through this panel and 20% of them were active in at least one assay; those are over-represented in the sample as a whole.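 Values shown are percent growth following 48 h exposure of cells in 96-well plates to a single concentration of compound; below 10 was considered active.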 Unmarked numbers belong to inactive results. Calls of active or inactive are those of the source.

System: OVCAR-3 ovarian
Assay: NCI-60 one-dose screen, 48 h (100 = growth as untreated, 0 = no growth, -100 = all killed)
Conditions: 10 µM unless noted
Method: Growth inhibition of the OVCAR-3 human tumor cell line is measured as a screen for anti-cancer activity. Cells are grown in 96 well plates and exposed to the test compound for 48 hours. Compounds are tested at a single concentration, which is 10^-5 M for most compounds. The reported endpoint is percent growth (GI% or GIPRCNT), where numbers from 0 - 100% represent growth inhibition, and numbers from -100% - 0 represent cell death. For example, a value of 40 represents 60% growth inhibition. A value of 0 means no net growth occurred over the course of the experiment. A value of -40 indicates 40% of cells at the beginning of the experiment died by the end of the experiment. A value of -100 means all cells are dead at the end of the experiment.
NCI-60 Human Tumor Cell Lines Screen was performed using the standard one-dose NCI protocol, which is described in more detail at https://dtp.cancer.gov/discovery_development/nci-60/default.htm.
Compounds with GIPRCNT values below 10 were considered active. Activity score was based on GIPRCNT using the following formula: […]
Score is 0 for GIPRCNT values of 100 or above, 50 for GIPRCNT values of 0, and 100 for GIPRCNT values of -100.

Structure (SMILES)	growth
O=c1[nH]c(CNc2ccc(NCc3c(-c4ccccc4)no[n+]3[O-])cc2)nc2c1cnn2-c1ccccc1	94.4%
N#C/C(=C\c1ccc(Cl)cc1Cl)C(N)=O	109%
CCOC(=O)C1=C(C)Nc2nnc(Nc3ccccc3)n2C1c1ccccc1 (stereo not given)	5.94% (active)
Oc1ccc(CSc2nnc(-c3ccccc3)n2-c2ccccc2)c2cccnc12	6.38% (active)
O=C(/C=C1\C=CN(CCCCF)c2ccccc21)n1ccc2ccccc21	126%
C#CCOc1ccc(C(Nc2ccc(OC)cc2)c2nnnn2C2CCCCC2)cc1 (stereo not given)	112%
O=C(COc1ccc(/C=C2\SC(=O)NC2=O)cc1)Nc1ccc(C(=O)/C=C/c2cc3ccccc3nc2Cl)cc1	85.5%
N#Cc1c(NC(=O)c2ccc(F)c(Cl)c2)sc2c1CCC(=O)C2	-47.3% (active)
COc1cc(/C=N/n2cnc3oc(-c4ccccc4)cc3c2=N)cc(CN2CCN(C)CC2)c1O	110%
O=c1oc2ccc(-c3ccc(F)cc3F)cc2c(=O)n1-c1cccc(C(F)(F)F)c1	10.9%
COc1ccc(CCN2C(=O)/C(=C/c3nc(CO)cs3)SC2=S)cc1	54.2%
C/C(=N/Nc1nc(N/N=C(/C)c2ccc([N+](=O)[O-])cc2)nc(N2CCOCC2)n1)c1ccc([N+](=O)[O-])cc1	88.4%
N/C(=N\c1nc2ccc([N+](=O)[O-])cc2s1)C(Cl)(Cl)Cl	47.4%
O=C(NNc1nc2cc(F)c(F)cc2n2cccc12)c1ccncn1	12.7%
O=C1/C(=C/c2ccccc2[N+](=O)[O-])Oc2ccc(O)cc21	-18.9% (active)
NS(=O)(=O)c1ccc(Nc2nc(N/N=C/c3ccc(F)cc3)nc(Nc3ccccc3)n2)cc1	30.4%
CSc1ccc(/C(=N/N=C(N)N)c2ccccc2)cc1	2.28% (active)
COc1ccc(C(=O)c2c(N)c(C#N)cn2-c2cccc(OC)c2)cc1	30.3%
COc1ccc(Cn2cc3c(c2-c2cc(OC)c(OC)c(OC)c2)CCCc2cnoc2-3)cc1N	7.33% (active)
Oc1ccc(CSc2nnc(-c3cnccn3)n2-c2ccccc2)c2cccnc12	14.8%

Structure (SMILES)	growth
Cc1ccc(S(=O)(=O)N/N=C/c2cn(-c3ccc(F)cc3)nc2-c2ccc(S(C)(=O)=O)cc2)cc1	109%
COc1ccc(-c2nnc(SCc3ccc(O)c4ncccc34)o2)cc1	21.6%
N/C(=N\OC(=O)CSc1nc2ccccc2s1)c1ccc2ccccc2c1	116%
Cc1[nH]nc2ccc(-c3nc4cnc(N5CCN(C)CC5)cn4c3Nc3ccc(F)cc3Br)cc12	10.5%
Cc1ccc(NC(=O)c2ccc(CN3CCN(C)CC3)c(I)c2)cc1Oc1ccc(-c2[nH]nc3ncnc(N)c23)cc1	102%
Brc1cccc(/C=N/Nc2nc(N/N=C/c3cccc(Br)c3)nc(N3CCOCC3)n2)c1	42.4%
CN(C)c1ncc(/C=C2\SC(=S)N(Cc3ccccc3Cl)C2=O)s1	26.8%
O=C(/C=C1\C=CN(CCCCO)c2ccccc21)n1ccc2ccccc21	111%
NCCN1CCN(c2nc(-c3ccccc3)nc3nc(-c4ccccc4)oc23)CC1	-78.6% (active)
CC1OC(O[C@@H]2[C@H](O)C(CO)OC(O[C@H]3COC(O[C@H]4CC[C@]5(C)[C@H]6CC[C@]78OC[C@@]9(CC[C@](C)(C=O)C[C@H]97)C(=O)C[C@@]8(C)[C@]6(C)CC[C@H]5C4(C)C)[C@@H](O)[C@@H]3O)[C@H]2OC2OC[C@@H](O)[C@@H](O)[C@@H]2O)[C@@H](O)[C@@H](O)[C@H]1O (stereo not given in full)	105%
O=C(CSc1nnc(-c2ccc(Cl)cc2)n1-c1ccccc1)Nc1ccc(F)cc1	87.7%
O=C(NNc1nc2cc(F)c(F)cc2n2cccc12)c1ncccn1	20.8%
COc1ccc(-c2cc(-c3ccc(Cl)cc3)nc3nc(N)nn23)cc1	110%
COc1ccc(-c2nn(-c3ccccc3)cc2/C=C/C(=O)c2ccc(NC(=O)CCCCCCC(=O)NO)cc2)cc1	96.2%
CCNC(=O)Oc1ccc(/C(=C(/C)c2ccc(Cl)cc2)c2ccc(OCCN(C)C)cc2)cc1	77.8%
Oc1ccc(CSc2nnc(-c3ccc(Br)cc3)o2)c2cccnc12	27.4%
CCC(=O)Nc1ccc(-c2nc(-c3cccc(O)c3)c(-c3ccnc(Br)c3)[nH]2)cc1	67.5%
O=C(Nc1cccc(-c2nc(-c3ccc(NC(=O)c4cccs4)cc3Cl)no2)c1)Nc1ccc(NC(=O)C2CC2)c(C(F)(F)F)c1	-54.2% (active)
Nc1c(C(=O)c2ccccc2)sc2nc(-c3cnccn3)cc(-c3cccs3)c12	108%
C=C(C)[C@@H]1CC[C@]2(COS(C)(=O)=O)CC[C@]3(C)[C@H](CC[C@@H]4[C@@]5(C)CCCNC(C)(C)[C@@H]5CC[C@]43C)[C@@H]12	92.2%
